Pf Dd2 growth = inhibitors of Plasmodium falciparum Dd2 growth | hit rate 4.3% among 120,000 | AID 1347417 | P. falciparum Dd2 growth, SYBR Green, 72 h | Potency, µM (doses to about 28.9 µM), for the others: top-dose activity, negative = inhibition, usual class: inhibitors; active means well fitted inhibition curve with a large enough effect;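 further: plate controls were DMSO vehicle for no effect and reference drug for full effect; nearly all actives have a fitted effect of over 65% in size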
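Infected erythrocytes (Dd2, 0.3% parasitemia, 2.5% hematocrit final) are added to compound in RPMI-1640/Albumax II medium, grown 72 h at 37C in low oxygen, then lysed with saponin/Triton-X containing SYBR Green and read by fluorescence.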
* = called active by the depositor; i = inactive; [ ] = dose if it differs, or a comment. The full list was thinned out, with hits kept by preference. Potency means the concentration at half of the fitted maximal effect.

SMILES	Pf Dd2 growth
Cc1nc(N2CCCC2)c2c(C(=O)N3CCN(c4ccccc4)CC3)c(C)oc2n1	-16%
CCOc1ccc(C(=O)OCc2cc(=O)n3nc(C4CC4)sc3n2)cc1	-7%
O=C(Nc1ccccc1F)C(Cc1ccccc1)n1cccc1 (centres undefined)	5%
Cc1ccc2c(c1)N(CCCC(=O)N1CCc3nc4cc(-c5ccccc5)[nH]n4c(=O)c3C1)C(=O)CO2	45%[5.79 µM]
Cc1ccc2c(c1)N1C(=O)OC[C@@H]1CCN(C(=O)COCc1ccccc1)C2	0%[44.1 µM]
CCCc1noc(-c2ccn3c(CNC(=O)c4ccc(C)cc4C)nnc3c2)n1	-7%
Cc1noc2c(N3CC[S+](=O)([O-])CC3)cc(-c3cccc(C(F)(F)F)c3)nc12	i
CCc1ccc(C(=O)NCCn2ccn3nc(-c4ccc(F)cc4)cc3c2=O)cc1	4µM*
COc1ccccc1N1CCN(C(=O)CCc2ccccc2C)CC1=O	-4%
NC(=O)[C@@H](Cc1c[nH]c2ccccc12)NC(=O)[C@@]1(O)C[C@@H](O)[C@H](O)[C@@H](NC(=O)NC2CCCCC2)C1	5%
COCCNC(=O)c1ccc(OC2CCN(Cc3cccc4c3OCO4)CC2)c(Cl)c1	7.1µM*
CCn1cc(C(=O)N2C[C@@H](COC)[C@H](c3nc(C4CC4)no3)C2)cn1	53%
O=C(CC1CC1)N1CC(F)(F)C[C@H]1c1nc(-c2ccncc2)no1	9%
O=C(NCCSc1c(-c2ccc(Cl)cc2)[nH]c2ccccc12)c1ccc(S(=O)(=O)N2CCOCC2)cc1	8.9µM*
O=S(=O)(c1cccs1)N1CCc2nc(C3CC3)nc(-c3ccc(Cl)cc3)c2C1	-11%
Cc1ccccc1-c1noc(CCC(=O)N2CCC3(CCCNC3)C2)n1 (centres undefined)	-25%
O=C(CSc1cn(CC(=O)N2CCCCC2)c2ccccc12)Nc1ccccc1	18%
O=C(c1cnc2c(c1)N([S+](=O)([O-])c1cccnc1)CCC2)N1CCC[C@@H]1c1ccc(F)cc1	-1%
CNc1cc(C2CC(NC(=O)COc3ccc(Cl)cc3C)C2)nc(N)n1 (centres undefined)	7.9µM*
CC(C)(C)CN1CCC2(Cc3ccccc3CNC2=O)C1 (centres undefined)	-25%[44.1 µM]
COc1ccc2nc3n(c2c1)[C@@H](CNC(=O)c1ccccn1)COC3	-2%[44.1 µM]
Cc1ccccc1NCc1nc2ccccc2n1CCOc1ccccc1	42%[5.79 µM]
COc1ccc(CCCC(=O)N2CCC3(CCCNC3)C2)cc1 (centres undefined)	-8%
O=C(NCCc1cnc[nH]1)c1ccc2nc(-c3ccc(F)cc3)cn2c1	10µM*
CNC(=O)C1(N2CCC[C@H]2C(=O)N2CCOCC2)CCCCC1	12%[44.1 µM]
SMILES	Pf Dd2 growth
Cc1ccc(CCNC(=O)c2ccc3c(Cl)c4c(nc3c2)CCCC4)cc1	-4%
COCC(=O)N1CCCC(C(=O)NCCNc2ncccc2C)C1 (centres undefined)	11%
COc1ccc(-c2nc(C)nc3c2CCN([S+](=O)([O-])c2cccc(C(F)(F)F)c2)CC3)cc1	i
COc1ccc(-c2nnc3n2CCN(C(=O)Cc2cccc(Cl)c2)C3)cc1	i
COc1ccccc1C(=O)NC1CCN(c2cc(-c3ccc(Cl)cc3)[nH]n2)CC1	i
Cc1noc2c(NCCc3ccccn3)cc(-c3ccc(Cl)cc3)nc12	0%[44.1 µM]
COC(=O)C1=C(C)NC(=O)NC1c1ccc(N(C)C)cc1 (centres undefined)	-12%
COc1ccc(CN2CCc3nc(C(C)C)nc(-c4ccc(O)cc4)c3CC2)cc1	2.2µM*
Cc1nnc2n1CCC(N(C)C(=O)CCc1nc3ccccc3s1)CC2 (centres undefined)	-22%
COc1ccc(-n2c(-c3ccc(C)cc3)cc3c2CC(C)(C)CC3=O)c(OC)c1	13µM*
OC(c1cccc(C(F)(F)F)c1)c1nc(Nc2ccc(F)cc2F)n[nH]1 (centres undefined)	i
O=C(NC1CCCN(c2cc(-c3ccc(F)cc3)[nH]n2)C1)c1ccccc1F (centres undefined)	i
COc1cccc(C2Cn3nnc(-c4nc(-c5ccc(C)c(C)c5)no4)c3CO2)c1 (centres undefined)	i
COc1ccc(-c2nc(C(C)C)nc3c2CCN(C(=O)Nc2ccc(Cl)cc2)CC3)cc1	i
CCOc1ccccc1NC(=O)C1CCN(C(=O)c2ncn3c2COC(c2ccc(F)cc2)C3)CC1 (centres undefined)	-15%
CNC(=O)NC[C@H]1CCN(C2CCSCC2)C[C@H]1N(C)C	25%
Cc1cncc(C(=O)N2CCC3(CC2)CN(C2CCC2)CC3CO)c1 (centres undefined)	9%
COCCn1nc2n(c1=O)CCN(C(=O)c1cc(F)ccc1F)CC2	70%
CN1C(=O)C2(CCN(C(=O)Nc3ccccc3F)C2)c2ccccc21 (centres undefined)	i
CC(C)NC(=O)N1CCC2(CC1)C(=O)NCN2C(=O)Cc1c[nH]c2ccccc12	8%
CCOC(=O)c1cnc2c(ccc3ccccc32)c1Nc1ccc(C(C)=O)cc1	5µM*
COC(=O)N(C)C1CCCc2ccccc21 (centres undefined)	-21%[44.1 µM]
Cn1ncc(CN2CCCC23CCN(c2ccc(C(F)(F)F)cn2)CC3)c1C1CC1	11µM*
O=C(NC(=O)c1ccccc1)Nc1ccc(-n2nc(C(F)(F)F)cc2C(F)(F)F)cc1	-5%
CN(C)c1ccc(CN[C@H]2CC(C)(C)[C@@H]3C[C@@](C)(O)CC[C@]23CCC(=O)NCc2cccnc2)cc1	-10%
SMILES	Pf Dd2 growth
O=C(Nc1nc2c(s1)CCC2)C1CC(=O)N(c2n[nH]c3ccccc23)C1 (centres undefined)	-24%
COCCN1C(=O)c2ccccc2C(C(=O)Nc2ccc3c(c2)OCCO3)C12CCCC2 (centres undefined)	-23%
COc1ccc(CN2CCC3(C2)C(=O)N(c2ccccc2)c2ccccc23)cc1 (centres undefined)	8.9µM*
O=C(N[C@@H]1COCC[C@@H]1OCC1CC1)c1conc1-c1ccccc1	-29%
CC1=C(C(=O)OC2CCCCCC2)C(c2c(F)cccc2Cl)CC(=O)N1 (centres undefined)	-14%
COc1ccc(CNC(=O)c2ccc3c(c2)N(Cc2cccc(Cl)c2)C(=O)c2ccccc2S3)c(OC)c1	11µM*
O=C([C@@H]1C[C@H](F)CN1C(=O)c1ccsc1)N1CCCCC1	4%
COc1ccc(Nc2cc(C(=O)NCCCN3CCN(c4ccccc4F)CC3)c3ccccc3n2)c(OC)c1	10µM*
O=C(CCc1ccccc1)N1CC2CC(C1)[C@H]1CCCC(=O)N1C2 (some centres undefined)	-1%
O=C1Nc2ccccc2CC12CCCN2Cc1ccc(Cl)cc1 (centres undefined)	6%
CCNC(=O)NC[C@H]1COCc2nc3cc(C(=O)OC)ccc3n21	0%[44.1 µM]
Cc1ccc(-c2ccnc(N(C)CC3CC(=O)N(C(C)(C)C)C3)n2)c(C)n1 (centres undefined)	i
COc1ccc(CNC(=O)[C@@]23CCCC[C@H]2N(C)C(=O)CC3)cc1	-17%
COc1cccc(CN2CCc3nnc([C@@H]4C[C@@H](O)CN4C)n3CC2)c1	-24%
CCCNC(=O)N1CCCC(c2nc(-c3cccnc3)no2)CCNC(=O)CC1 (centres undefined)	10%
